# Measurements published in ChEMBL document CHEMBL3988442, “University of Dundee, Small-Polar-MMV Screening Library” (2021).
# For some of these results: Results with a measured potency or affinity are listed apart.
# Key:
# Set-up in all cases: scale not given: direction of the effect not stated beside the values
# [1] = molecular target: Protein translocase subunit SecA (Escherichia coli (strain K12)) (UniProt P10408); assay: Assay to Identify E. coli SecA ATPase Inhibitors; type: functional; settings: 30 µM
# Sequence of Protein translocase subunit SecA (Escherichia coli (strain K12)) (P10408 whole entry): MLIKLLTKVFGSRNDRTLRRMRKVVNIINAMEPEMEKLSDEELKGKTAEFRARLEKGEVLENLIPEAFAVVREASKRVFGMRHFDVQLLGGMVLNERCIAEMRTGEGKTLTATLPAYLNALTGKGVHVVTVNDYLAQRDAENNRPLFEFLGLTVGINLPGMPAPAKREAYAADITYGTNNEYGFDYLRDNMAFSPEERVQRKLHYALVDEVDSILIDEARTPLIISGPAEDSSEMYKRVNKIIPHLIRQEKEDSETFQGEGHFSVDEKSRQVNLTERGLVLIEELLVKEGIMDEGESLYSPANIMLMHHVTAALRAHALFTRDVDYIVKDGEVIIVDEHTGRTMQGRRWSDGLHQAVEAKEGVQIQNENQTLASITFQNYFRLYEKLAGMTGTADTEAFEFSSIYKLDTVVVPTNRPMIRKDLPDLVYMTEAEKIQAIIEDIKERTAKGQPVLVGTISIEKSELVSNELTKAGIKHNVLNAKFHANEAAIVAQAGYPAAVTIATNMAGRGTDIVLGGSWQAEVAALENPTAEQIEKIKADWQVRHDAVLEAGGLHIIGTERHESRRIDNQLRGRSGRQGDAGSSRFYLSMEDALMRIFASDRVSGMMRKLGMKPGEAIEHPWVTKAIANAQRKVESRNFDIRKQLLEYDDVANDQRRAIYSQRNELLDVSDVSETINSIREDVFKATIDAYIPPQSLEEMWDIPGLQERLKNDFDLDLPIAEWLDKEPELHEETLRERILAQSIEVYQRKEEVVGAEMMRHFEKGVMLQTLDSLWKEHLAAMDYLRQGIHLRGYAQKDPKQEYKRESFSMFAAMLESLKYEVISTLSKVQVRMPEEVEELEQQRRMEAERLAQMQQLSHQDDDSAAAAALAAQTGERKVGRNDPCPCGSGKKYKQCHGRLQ
# [2] = molecular target: T1, Ubiquitin-activating enzyme e1, putative (Leishmania donovani (strain BPK282A1)) (UniProt E9BSI1); assay: Leishmania donovani Ubiquitin Activating Enzyme (LdE1); type: functional; settings: 30 µM
# T1 sequence (whole entry): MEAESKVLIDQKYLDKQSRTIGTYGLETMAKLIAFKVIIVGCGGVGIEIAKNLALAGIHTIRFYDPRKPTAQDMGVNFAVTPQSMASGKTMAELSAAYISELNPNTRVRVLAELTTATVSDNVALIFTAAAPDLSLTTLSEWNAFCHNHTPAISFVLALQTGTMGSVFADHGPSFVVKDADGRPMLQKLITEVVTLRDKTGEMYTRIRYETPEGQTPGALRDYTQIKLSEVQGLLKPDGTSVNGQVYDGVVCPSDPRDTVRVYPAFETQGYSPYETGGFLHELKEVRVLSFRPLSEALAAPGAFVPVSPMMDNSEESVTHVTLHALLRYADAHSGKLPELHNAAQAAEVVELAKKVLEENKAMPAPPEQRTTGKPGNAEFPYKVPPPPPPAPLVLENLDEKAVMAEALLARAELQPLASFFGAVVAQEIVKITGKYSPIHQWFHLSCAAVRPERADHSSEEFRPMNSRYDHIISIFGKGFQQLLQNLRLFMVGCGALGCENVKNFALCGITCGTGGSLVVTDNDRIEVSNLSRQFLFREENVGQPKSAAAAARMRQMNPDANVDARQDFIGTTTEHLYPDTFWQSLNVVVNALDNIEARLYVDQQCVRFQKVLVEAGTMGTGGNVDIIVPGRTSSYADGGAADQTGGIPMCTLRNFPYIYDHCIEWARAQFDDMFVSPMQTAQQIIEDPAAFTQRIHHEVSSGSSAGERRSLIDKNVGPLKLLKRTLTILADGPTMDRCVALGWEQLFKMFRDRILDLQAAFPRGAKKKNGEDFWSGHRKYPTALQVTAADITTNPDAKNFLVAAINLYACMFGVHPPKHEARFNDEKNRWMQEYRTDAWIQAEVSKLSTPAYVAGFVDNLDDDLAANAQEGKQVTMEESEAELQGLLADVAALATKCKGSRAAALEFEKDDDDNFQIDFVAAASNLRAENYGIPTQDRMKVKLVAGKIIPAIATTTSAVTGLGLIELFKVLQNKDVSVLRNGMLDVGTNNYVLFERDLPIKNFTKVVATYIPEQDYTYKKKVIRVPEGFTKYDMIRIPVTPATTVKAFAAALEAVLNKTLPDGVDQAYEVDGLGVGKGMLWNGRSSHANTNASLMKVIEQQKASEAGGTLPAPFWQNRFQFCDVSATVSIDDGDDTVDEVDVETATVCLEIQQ
# [3] = molecular target: T2, Aspartate--tRNA(Asp/Asn) ligase (Mycobacterium tuberculosis (strain ATCC 25618 / H37Rv)) (UniProt P9WFW3); assay: Assay for Asp RNA synthetase-1 from Mycobacterium tuberculosis; type: functional; settings: 30 µM; further: in the data most compounds retested in dose-response had high values
# T2 sequence (whole entry): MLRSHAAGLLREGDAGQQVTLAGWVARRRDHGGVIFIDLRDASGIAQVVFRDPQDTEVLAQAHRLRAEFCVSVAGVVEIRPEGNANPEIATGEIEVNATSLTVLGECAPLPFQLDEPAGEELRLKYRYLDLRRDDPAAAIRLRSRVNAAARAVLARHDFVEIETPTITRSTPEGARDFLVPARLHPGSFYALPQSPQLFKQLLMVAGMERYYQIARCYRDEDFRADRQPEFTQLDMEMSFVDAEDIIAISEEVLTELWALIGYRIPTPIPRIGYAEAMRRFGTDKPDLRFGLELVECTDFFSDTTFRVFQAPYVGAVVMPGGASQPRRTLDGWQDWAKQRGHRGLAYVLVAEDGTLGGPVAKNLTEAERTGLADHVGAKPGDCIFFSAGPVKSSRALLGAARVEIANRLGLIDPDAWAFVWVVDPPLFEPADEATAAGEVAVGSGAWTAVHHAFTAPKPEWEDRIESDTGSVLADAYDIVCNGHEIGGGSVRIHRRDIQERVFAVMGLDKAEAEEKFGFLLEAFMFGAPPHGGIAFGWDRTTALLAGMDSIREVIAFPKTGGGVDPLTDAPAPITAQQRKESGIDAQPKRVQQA
# [4] = molecular target: AMP-activated protein kinase, AMPK (Homo sapiens) (UniProt P54646+O43741+P54619+Q9UGJ0+Q9Y478+Q13131+Q9UGI9); assay: AMP-dependent Kinase enzyme assay. An in vitro enzyme assay that detects ADP turnover that is directly proportional to AMPK activity. This uses naive AMPK that is activated during the assay with MK-8722; type: functional; settings: 30 µM
# [5] = molecular target: Sialic acid-binding Ig-like lectin 9 (Homo sapiens) (UniProt Q9Y336); assay: Hs-Siglec9 ALPHAscreen SOP 20170721; settings: 10 µM
# Sequence of Sialic acid-binding Ig-like lectin 9 (Homo sapiens) (Q9Y336 whole entry): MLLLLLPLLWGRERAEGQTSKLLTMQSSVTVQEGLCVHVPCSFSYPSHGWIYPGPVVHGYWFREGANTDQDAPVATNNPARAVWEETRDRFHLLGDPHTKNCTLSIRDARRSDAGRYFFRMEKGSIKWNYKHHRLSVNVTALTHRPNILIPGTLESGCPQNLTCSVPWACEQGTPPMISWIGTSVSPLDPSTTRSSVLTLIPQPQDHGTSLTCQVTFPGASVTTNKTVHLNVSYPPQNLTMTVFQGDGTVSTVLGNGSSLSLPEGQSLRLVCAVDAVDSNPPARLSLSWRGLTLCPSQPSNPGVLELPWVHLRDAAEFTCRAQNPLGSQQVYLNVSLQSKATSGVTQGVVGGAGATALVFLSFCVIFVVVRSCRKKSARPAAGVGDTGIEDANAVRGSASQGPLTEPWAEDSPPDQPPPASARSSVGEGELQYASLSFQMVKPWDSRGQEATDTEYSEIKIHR
# Trypanosoma cruzi = assay: Trypanosoma cruzi phosphomannomutase and mannose-1-phosphate guanylyltransferase assay; type: functional; settings: 10 µM
# [6] = molecular target: T3, Arginase-2, mitochondrial (Homo sapiens) (UniProt P78540); assay: in vitro enzyme assay to detect the production of urea directly proportional to the activity of Arginase II; type: functional; settings: 33.3 µM; further: in the data most compounds retested in dose-response had high values
# T3 sequence (whole entry): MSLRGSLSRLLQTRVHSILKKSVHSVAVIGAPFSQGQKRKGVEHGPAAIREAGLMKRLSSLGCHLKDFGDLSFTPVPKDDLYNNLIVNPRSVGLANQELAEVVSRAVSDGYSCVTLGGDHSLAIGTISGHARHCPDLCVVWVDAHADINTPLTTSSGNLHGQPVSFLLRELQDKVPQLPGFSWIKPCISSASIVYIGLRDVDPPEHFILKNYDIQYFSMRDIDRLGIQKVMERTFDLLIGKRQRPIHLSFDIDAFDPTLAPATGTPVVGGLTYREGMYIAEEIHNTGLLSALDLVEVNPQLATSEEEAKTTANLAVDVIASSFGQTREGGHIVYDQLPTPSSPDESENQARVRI
# [7] = molecular target: T4, Proteasome subunit beta (Trypanosoma cruzi) (UniProt O96673); assay: Trypanosoma cruzi proteasome chymotrypsin-like activity (TcProtChymo) assay.; further: in the data most compounds retested in dose-response had high values; type: functional; settings: 9.37 µM
# T4 sequence (whole entry): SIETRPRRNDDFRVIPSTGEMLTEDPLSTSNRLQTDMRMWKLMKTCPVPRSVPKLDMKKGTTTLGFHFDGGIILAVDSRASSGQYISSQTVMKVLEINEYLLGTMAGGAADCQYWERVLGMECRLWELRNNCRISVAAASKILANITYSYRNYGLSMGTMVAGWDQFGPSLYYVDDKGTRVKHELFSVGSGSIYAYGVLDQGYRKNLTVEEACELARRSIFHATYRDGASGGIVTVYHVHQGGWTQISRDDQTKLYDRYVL
# Homo sapiens = species: Homo sapiens; assay: To identify inhibition of the IFN signalling (Jak-Stat) pathway via expression of an eGFP reporter gene under the control of an IFN-stimulated response element (ISRE) containing MxA promoter.; type: functional; settings: 30 µM
# [8] = molecular target: Shiga toxin 2 (Escherichia coli O157:H7) (UniProt P09385+P09386); assay: E. coli 0.157:H7 Shiga Toxin SOP - stx2 screening assay; type: functional; settings: 30 µM
# [9] = molecular target: T5, Tyrosyl-tRNA synthetase, putative (Trypanosoma cruzi (strain CL Brener)) (UniProt Q4DSP6); assay: Trypanosoma cruzi tyrosyl tRNA synthetase (TcYRS) _High Tyrosine SOP; type: functional; settings: 30 µM; further: in the data most compounds retested in dose-response had high values
# T5 sequence (whole entry): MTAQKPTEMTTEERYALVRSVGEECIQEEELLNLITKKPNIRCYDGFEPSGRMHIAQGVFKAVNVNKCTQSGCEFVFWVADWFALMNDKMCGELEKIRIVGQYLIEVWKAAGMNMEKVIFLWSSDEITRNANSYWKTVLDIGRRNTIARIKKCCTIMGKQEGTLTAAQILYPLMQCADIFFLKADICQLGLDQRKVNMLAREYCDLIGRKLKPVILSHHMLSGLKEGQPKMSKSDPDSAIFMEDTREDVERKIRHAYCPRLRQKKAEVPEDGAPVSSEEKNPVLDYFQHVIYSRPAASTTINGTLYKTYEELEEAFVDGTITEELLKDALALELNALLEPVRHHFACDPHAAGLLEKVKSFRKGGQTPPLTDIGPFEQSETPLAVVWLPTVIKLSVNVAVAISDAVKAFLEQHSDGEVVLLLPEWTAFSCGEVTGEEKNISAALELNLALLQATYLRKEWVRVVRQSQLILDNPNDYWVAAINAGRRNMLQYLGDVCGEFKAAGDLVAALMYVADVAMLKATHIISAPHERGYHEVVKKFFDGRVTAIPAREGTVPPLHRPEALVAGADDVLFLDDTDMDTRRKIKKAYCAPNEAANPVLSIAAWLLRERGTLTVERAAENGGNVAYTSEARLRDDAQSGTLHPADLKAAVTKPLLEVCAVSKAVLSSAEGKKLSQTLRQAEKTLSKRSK
# [10] = molecular target: T5, Tyrosyl-tRNA synthetase, putative (Trypanosoma cruzi (strain CL Brener)); assay: Trypanosoma cruzi tyrosyl tRNA synthetase (TcYRS) SOP; type: functional; settings: 30 µM
# [11] = molecular target: Chromo domain-containing protein 1 (Saccharomyces cerevisiae (strain ATCC 204508 / S288c) (Baker's yeast)) (UniProt P32657); assay: ScCHD-1 Enzyme Inhibition Assay; type: functional; settings: 30 µM; further: in the data most compounds retested in dose-response had high values
# Sequence of Chromo domain-containing protein 1 (Saccharomyces cerevisiae (strain ATCC 204508 / S288c) (Baker's yeast)) (P32657 whole entry, the tested form may be a part): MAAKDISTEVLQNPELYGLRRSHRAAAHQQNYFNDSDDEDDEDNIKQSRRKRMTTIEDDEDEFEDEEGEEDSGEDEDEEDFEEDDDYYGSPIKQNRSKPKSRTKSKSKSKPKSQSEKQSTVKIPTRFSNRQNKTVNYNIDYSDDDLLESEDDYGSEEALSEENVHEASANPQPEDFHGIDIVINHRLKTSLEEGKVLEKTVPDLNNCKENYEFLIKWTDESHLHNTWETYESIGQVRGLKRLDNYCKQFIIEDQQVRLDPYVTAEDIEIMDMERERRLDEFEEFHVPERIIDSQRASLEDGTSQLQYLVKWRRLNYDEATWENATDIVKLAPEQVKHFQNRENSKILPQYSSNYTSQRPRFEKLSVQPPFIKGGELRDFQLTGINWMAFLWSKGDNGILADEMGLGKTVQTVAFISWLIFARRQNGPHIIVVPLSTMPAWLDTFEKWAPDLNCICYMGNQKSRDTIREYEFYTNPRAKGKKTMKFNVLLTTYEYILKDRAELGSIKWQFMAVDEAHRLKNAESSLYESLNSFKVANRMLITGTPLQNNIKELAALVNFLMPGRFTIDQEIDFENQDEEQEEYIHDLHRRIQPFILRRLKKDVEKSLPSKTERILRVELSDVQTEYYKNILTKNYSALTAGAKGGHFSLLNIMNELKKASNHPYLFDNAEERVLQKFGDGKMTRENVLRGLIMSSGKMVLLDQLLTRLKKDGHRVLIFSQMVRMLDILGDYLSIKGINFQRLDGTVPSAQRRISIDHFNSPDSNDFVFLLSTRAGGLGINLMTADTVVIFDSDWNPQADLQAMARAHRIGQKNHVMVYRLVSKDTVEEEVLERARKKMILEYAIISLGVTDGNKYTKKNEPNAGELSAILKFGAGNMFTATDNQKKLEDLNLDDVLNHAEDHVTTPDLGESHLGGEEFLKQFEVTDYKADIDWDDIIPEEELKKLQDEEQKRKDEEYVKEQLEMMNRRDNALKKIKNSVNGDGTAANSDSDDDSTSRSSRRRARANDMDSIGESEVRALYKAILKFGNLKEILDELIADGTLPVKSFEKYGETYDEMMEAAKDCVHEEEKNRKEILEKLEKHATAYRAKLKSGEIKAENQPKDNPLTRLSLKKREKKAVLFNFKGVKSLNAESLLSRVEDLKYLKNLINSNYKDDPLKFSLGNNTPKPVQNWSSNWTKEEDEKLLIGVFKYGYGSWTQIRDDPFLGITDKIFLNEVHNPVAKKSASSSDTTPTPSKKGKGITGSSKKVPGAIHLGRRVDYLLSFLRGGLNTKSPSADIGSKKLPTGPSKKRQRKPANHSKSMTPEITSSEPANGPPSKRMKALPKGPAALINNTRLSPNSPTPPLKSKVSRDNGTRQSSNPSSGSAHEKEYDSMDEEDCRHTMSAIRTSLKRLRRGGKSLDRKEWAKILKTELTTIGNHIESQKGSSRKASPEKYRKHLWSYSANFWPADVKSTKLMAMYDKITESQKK
SMILES,Percent Effect [1] [%],Percent Effect [2] [%],Percent Effect [3] [%],Percent Effect [4] [%],Percent Effect [5] [%],Percent Effect (Trypanosoma cruzi) [%],Percent Effect [6] [%],Percent Effect [7] [%],Percent Effect (Homo sapiens) [%],Percent Effect [8] [%],Percent Effect [9] [%],Percent Effect [10] [%],Percent Effect [11] [%]
CC(C)CN1C[C@H]2C[C@H](C(=O)Nc3cccnc3)[C@@H](C1)O2,-0.904,0,-0.0153,7.32,-2.44,-7.33,2.87,15.9,-8.69,-15.6,1.08,15.4,2.38
O=C(c1cc(-n2cccc2)ccc1Cl)N1CCC2(CC1)OCCO2,-3.83,7.89,3.38,15.4,-3.27,-0.876,-8.28,15.8,1.48,8.93,2.13,10.4,-2.85
c1ccc(CN2C[C@@H]3OCCN(c4ncccn4)[C@@H]3C2)nc1,-3.31,5.33,-0.456,12.4,1.5,-4.53,-1.17,-2.73,6.09,1.03,6.38,8.97,-1.36
O=C(Cc1cccs1)N1C[C@@H]2OCCN(CC3CCCO3)[C@@H]2C1 (some centres undefined),-3.88,0,-5.27,-1.33,4.51,-2.58,-0.399,15.3,15.2,-19.8,2.08,6.17,-0.242
CN1CCCC(c2n[nH]c3ncccc23)C1 (centres undefined),-3.58,-1.35,-7.01,6.99,2.48,-0.198,-0.232,5.93,-5.01,1.35,2.15,1.3,6.39
O=C(C1CCOC1)N1C[C@H]2CN(Cc3ccccn3)C[C@H]2C1 (some centres undefined),-0.372,13.5,-0.474,2.96,-5.9,0.293,6.05,16.2,-9.37,-2.63,6.49,15.4,-0.817
NCC1(c2cccc(C(F)(F)F)c2)CCOCC1,-1.6,5.41,0.69,-16.1,-3.19,-0.781,25,15.6,7.66,-1.62,7.92,18.3,107
COC[C@]12COC[C@H]1CN(Cc1cccnc1OC)C2,-3.99,9.33,-1.36,1.98,1.86,-4.32,-8.63,18.7,-3.88,-17.2,7.41,5.13,-3.25
Cn1ccnc1CN1CCC2(CC(=O)N(c3cncnc3)C2)C1 (centres undefined),-1.68,2.7,-3.41,10,1.79,-2.64,2.23,21.2,2.89,0.165,2.16,12.8,1.86
O=C(c1ccc2c(c1)COC2)N1CCC(Nc2ccccc2)CC1,-4.95,7.79,-0.152,5.07,13.2,5.06,1.78,-4.05,25,1.98,6.8,24.4,-6.83
c1cncc(OC[C@]23COC[C@H]2CN(Cc2cccs2)C3)c1,-3.94,5.41,4.12,0.208,-2.85,-2.34,-0.417,6.85,11.9,-3,6.93,15.8,4.29
COCC(=O)NC(C)Cc1cccc(Br)c1 (centres undefined),-8.66,13.2,-1.17,-9.62,6.28,10.3,-0.383,9.19,12.7,-16.5,7.35,19.5,-12.4
Cc1nnc([C@H]2CC[C@@H]3[C@@H](CCN3Cc3c(C)noc3C)O2)o1,-0.00919,8,2.12,3.84,-0.659,-5.79,-54.3,11.4,-18.2,-1.17,6.25,22.5,-6.76
